Drawing on PubChem BioAssay (NCI), this text covers growth for 14 molecules.

The panel holds about 83,000 compounds, 20% with a hit somewhere; the sample as a whole holds those more often.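 Step 1: grow cells in 96-well plates. Step 2: add test compound at a single concentration. Step 3: incubate 48 h. Step 4: record percent growth.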 A number with no mark means an inactive call. The source made the active and inactive calls. Rule for the calls: active = growth percent below 10; inactive = the rest.

Test systems include RPMI-8226 leukemia; OVCAR-8 ovarian; OVCAR-5 ovarian; OVCAR-4 ovarian; SK-OV-3 ovarian; IGROV1 ovarian; OVCAR-3 ovarian; HS 578T breast; NCI/ADR-RES ovarian; T-47D breast.
What all share (test): NCI-60 one-dose screen, 48 h (100 = growth as untreated, 0 = no growth, -100 = all killed)
Holding throughout (conditions): 10 µM unless noted

Regarding `COC(=O)C1=C(C)NC(C)=C(C(=O)OC)C(N2C(=O)CCC2=O)C1` (stereo unspecified), the growth is 66.8% in the assay with RPMI-8226 leukemia; 88.7% in the assay with OVCAR-8 ovarian; 114% in the assay with OVCAR-5 ovarian; 79.4% in the assay on OVCAR-4 ovarian; 104% in the assay with SK-OV-3 ovarian; 99.3% in the assay on IGROV1 ovarian. The growth in the assay with OVCAR-3 ovarian was 99.6%; in the assay on HS 578T breast, 107%; with NCI/ADR-RES ovarian, 95.9%; in the assay with T-47D breast, 93.9%.
Consider `Cc1nc2ccccc2c(/C=C/c2ccc(F)cc2)c1C(N)=O`, for which the growth in the assay on RPMI-8226 leukemia is 96.1%; in the assay on OVCAR-8 ovarian, 104%; in the assay on OVCAR-5 ovarian it was 105%; in the assay with OVCAR-4 ovarian it was 95.5%; with SK-OV-3 ovarian, 105%; in the assay on IGROV1 ovarian it was 97.4%. For the same molecule, the growth with OVCAR-3 ovarian is 107%; with HS 578T breast it was 106%; with NCI/ADR-RES ovarian, 111%; with T-47D breast, 90.8%.
Regarding `c1ccc(CNc2nc(Nc3ccccc3)nc3ccccc23)cc1`, the growth was 45.4% in the assay with RPMI-8226 leukemia; 34.9% in the assay on OVCAR-8 ovarian; 72.8% in the assay with OVCAR-5 ovarian; 36.8% in the assay on OVCAR-4 ovarian; 3.4% (active) in the assay on SK-OV-3 ovarian; 63.2% with IGROV1 ovarian. Further, the growth was 39.6% with OVCAR-3 ovarian, 44.4% in the assay on HS 578T breast, 62.3% in the assay with NCI/ADR-RES ovarian and 77.4% in the assay on T-47D breast.
`COc1ccc(C2Nc3ncnc(N)c3N=C3c4ccccc4C(=O)C32)cc1` (stereo unspecified): the growth in the assay with RPMI-8226 leukemia is 80%; in the assay with OVCAR-8 ovarian it was 108%; in the assay with OVCAR-5 ovarian it was 98.1%; in the assay with OVCAR-4 ovarian, 82.8%; in the assay with SK-OV-3 ovarian, 84.7%; with IGROV1 ovarian, 79.4%. For the same molecule, the growth was 83.9% in the assay on OVCAR-3 ovarian, 94.5% in the assay on HS 578T breast and 105% in the assay with NCI/ADR-RES ovarian.
For `COc1ccc2sc(N(Cc3cccnc3)C(=O)c3ccc(C#N)cc3)nc2c1`, the growth is 64.4% with RPMI-8226 leukemia; 80.7% with OVCAR-8 ovarian; 96.7% with OVCAR-5 ovarian; 105% in the assay on OVCAR-4 ovarian; 106% in the assay with SK-OV-3 ovarian; 98.1% in the assay on IGROV1 ovarian. Also, the growth with OVCAR-3 ovarian is 92.2%; in the assay on HS 578T breast, 85.1%; with NCI/ADR-RES ovarian, 85.4%.
On to `O=C(Nc1ccc(-c2nc3ccc(NC(=O)c4ccc(Cl)cc4)cc3[nH]2)cc1)c1ccc(Cl)cc1`, for which the growth in the assay with RPMI-8226 leukemia is -22.6% (active); in the assay on OVCAR-8 ovarian, 21.4%; in the assay with OVCAR-5 ovarian, 39.3%; with OVCAR-4 ovarian it was -2.34% (active); in the assay with SK-OV-3 ovarian, 60.7%; with IGROV1 ovarian, 45.1%. The growth in the assay on OVCAR-3 ovarian is -64.9% (active); with HS 578T breast, 57.9%; in the assay on NCI/ADR-RES ovarian, 40.2%.
On to `O=c1c2cc(F)ccc2sc2c(NCCCNCCO)nc3ccc(Cl)cc3c12`, for which the growth is 36% in the assay on RPMI-8226 leukemia; 63.7% in the assay on OVCAR-8 ovarian; 79.5% in the assay with OVCAR-5 ovarian; 61% in the assay on OVCAR-4 ovarian; 87.7% with SK-OV-3 ovarian; 32% in the assay on IGROV1 ovarian. In addition, the growth with OVCAR-3 ovarian was 68%; with HS 578T breast, 56.8%; in the assay with NCI/ADR-RES ovarian, 85.8%; in the assay with T-47D breast, 57.5%.
For `O=C1c2cc(Br)ccc2Oc2cc([N+](=O)[O-])ccc2N1c1ccc(I)cc1F`, the growth in the assay with RPMI-8226 leukemia was 104%; in the assay on OVCAR-8 ovarian, 94.6%; with OVCAR-5 ovarian it was 97.7%; with OVCAR-4 ovarian it was 94.5%; with SK-OV-3 ovarian, 115%; in the assay on IGROV1 ovarian, 97.9%. Further, the growth in the assay on OVCAR-3 ovarian is 109%; with HS 578T breast, 101%; in the assay with NCI/ADR-RES ovarian, 99.6%; in the assay with T-47D breast, 100%.
For the molecule `CCN1C(=O)N(CC)C2Nn3c(s/c(=C\c4ccccc4F)c3=O)=NC21` (stereo unspecified), the growth in the assay on RPMI-8226 leukemia was 54.1%; in the assay on OVCAR-8 ovarian, 44%; in the assay with OVCAR-5 ovarian, 76.5%; in the assay with OVCAR-4 ovarian, 84.9%; with SK-OV-3 ovarian, 44.8%; in the assay on IGROV1 ovarian, 61.1%. Also, the growth in the assay with OVCAR-3 ovarian is 28.5%; with HS 578T breast, 56.9%; in the assay with NCI/ADR-RES ovarian it was 7.68% (active).
Take `COc1ccc(CCN2C(=O)CCSC2=S)cc1`: the growth is 8.09% (active) with RPMI-8226 leukemia; 63.7% with OVCAR-8 ovarian; 98.1% in the assay on OVCAR-5 ovarian; 74.8% with OVCAR-4 ovarian; 102% in the assay with SK-OV-3 ovarian; 41.7% in the assay with IGROV1 ovarian. Also, the growth was 9.45% (active) in the assay on OVCAR-3 ovarian, 87.7% in the assay on HS 578T breast, 71.7% in the assay on NCI/ADR-RES ovarian and 62% in the assay on T-47D breast.
Regarding `COc1ccc(C)c2sc(N(Cc3cccnc3)C(=O)c3ccc(C#N)cc3)nc12`, the growth with RPMI-8226 leukemia was 8.4% (active); with OVCAR-8 ovarian, -10.5% (active); with OVCAR-5 ovarian, 24.3%; with OVCAR-4 ovarian it was 14.3%; in the assay on SK-OV-3 ovarian it was 12.6%; with IGROV1 ovarian, -14.3% (active). Also, the growth was 15.1% with OVCAR-3 ovarian, -1.42% (active) in the assay on HS 578T breast, 9.32% (active) in the assay with NCI/ADR-RES ovarian and -0.727% (active) in the assay on T-47D breast.
On to `COc1ccc(C2=Nn3c(NN)nnc3SC2)cc1`, for which the growth with RPMI-8226 leukemia is 104%; with OVCAR-8 ovarian, 96.4%; in the assay with OVCAR-5 ovarian, 108%; in the assay with OVCAR-4 ovarian it was 101%; in the assay with SK-OV-3 ovarian, 105%; with IGROV1 ovarian it was 96%. Moreover, the growth with OVCAR-3 ovarian is 111%; in the assay with HS 578T breast, 96%; in the assay on NCI/ADR-RES ovarian it was 102%; in the assay with T-47D breast, 96.1%.
With `O=C(NC1CCCCC1)C(c1cccs1)N(CCc1ccccc1)C(=O)c1ccco1` (stereo unspecified), the growth in the assay on RPMI-8226 leukemia is 79.7%; in the assay on OVCAR-8 ovarian, 88.2%; in the assay on OVCAR-5 ovarian, 87.1%; with OVCAR-4 ovarian, 95.9%; in the assay with SK-OV-3 ovarian it was 89.6%; with IGROV1 ovarian, 97.7%. Also, the growth in the assay on OVCAR-3 ovarian is 96.6%; in the assay on HS 578T breast, 93.8%; in the assay on NCI/ADR-RES ovarian it was 94.3%; in the assay with T-47D breast, 85.1%.
Turning to `Nc1ccc(-c2nn3c(CCC(=O)c4nc5ncccc5[nH]4)nnc3s2)c(O)c1`, the growth in the assay on RPMI-8226 leukemia is 101%; in the assay on OVCAR-8 ovarian, 98.2%; in the assay with OVCAR-5 ovarian it was 95%; with OVCAR-4 ovarian, 98%; in the assay with SK-OV-3 ovarian, 91.4%; with IGROV1 ovarian it was 70.9%. Further, the growth was 100% with OVCAR-3 ovarian, 74% with HS 578T breast, 93.8% in the assay on NCI/ADR-RES ovarian and 87.1% in the assay on T-47D breast.
